Screening results (PubChem BioAssay)
Most compounds without a hit are left out; they make up all but 1.3% or so of the library.
PREPL inh: PREPL enzyme inhibitors, primary screen, biochemical, fluorescence polarization. Prolyl endopeptidase-like (Homo sapiens), Q4J6C6. recombinant PREPL, fluorescence polarization activity-based probe. inhibition, % at 5.96 µM. 320,000 compounds, 0.68% hits. AID 2751, 2010; in the data active = inhibition above about 43%;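 note: 0% = enzyme with DMSO and 100% = wells lacking enzyme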
LYPLA2 inh: LYPLA2 inhibitors, primary screen, counter-screen for PME1 inhibitor project, biochemical, fluorescence polarization, FP-Rh probe ABPP; recombinant LYPLA2; inhibition, % at 5.9 µM; 320,000 compounds, 0.38% hits; AID 2177, 2009;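 active = inhibition above the screen-wide mean plus 3 SD, limit set per campaign, cut at about 26% in these data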;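 note: 0% = LYPLA2 with DMSO and 100% = wells lacking LYPLA2 enzyme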
Target sequence (O95372 whole entry, looked up): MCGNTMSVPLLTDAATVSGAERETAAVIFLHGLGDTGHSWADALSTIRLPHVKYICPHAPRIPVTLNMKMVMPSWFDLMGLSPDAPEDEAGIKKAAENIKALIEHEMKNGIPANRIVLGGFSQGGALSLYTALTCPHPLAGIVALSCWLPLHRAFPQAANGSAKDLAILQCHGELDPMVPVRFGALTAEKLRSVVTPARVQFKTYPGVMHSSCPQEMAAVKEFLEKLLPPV
LYPLA1 counter: LYPLA1 inhibitors, primary screen, counter-screen for PME1 inhibitor project, biochemical, fluorescence polarization, FP-Rh probe ABPP. Acyl-protein thioesterase 1 (Homo sapiens), O75608. recombinant LYPLA1. inhibition, % at 5.9 µM. 320,000 compounds, 0.16% hits. AID 2174, 2009;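 active = inhibition above the mean of all tested compounds plus 3 SD, set per campaign, cut at about 14% in these data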;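 note: inhibitors block serine hydrolase probe labeling of LYPLA1 so polarization falls; 0% = enzyme with DMSO and 100% = wells lacking LYPLA1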
PME-1 primary: PME-1 inhibitors via competitive probe labeling, primary screen, biochemical, fluorescence polarization, FP-Rh probe, HTS; inhibition, % at 5.9 µM; recombinant PME-1; AID 2130, 2009; Protein phosphatase methylesterase 1 (Homo sapiens), Q9Y570; 320,000 compounds, 0.53% hits;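 active = inhibition above the campaign mean of all compounds plus 3 SD, cut at about 26% in these data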;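 note: competitive labeling of PME-1 active site by serine hydrolase directed probe; 0% = PME-1 with DMSO and 100% = wells lacking PME-1 enzyme; inhibitors block probe labeling so polarization falls and inhibition rises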
Target sequence (Q9Y570 whole entry, looked up): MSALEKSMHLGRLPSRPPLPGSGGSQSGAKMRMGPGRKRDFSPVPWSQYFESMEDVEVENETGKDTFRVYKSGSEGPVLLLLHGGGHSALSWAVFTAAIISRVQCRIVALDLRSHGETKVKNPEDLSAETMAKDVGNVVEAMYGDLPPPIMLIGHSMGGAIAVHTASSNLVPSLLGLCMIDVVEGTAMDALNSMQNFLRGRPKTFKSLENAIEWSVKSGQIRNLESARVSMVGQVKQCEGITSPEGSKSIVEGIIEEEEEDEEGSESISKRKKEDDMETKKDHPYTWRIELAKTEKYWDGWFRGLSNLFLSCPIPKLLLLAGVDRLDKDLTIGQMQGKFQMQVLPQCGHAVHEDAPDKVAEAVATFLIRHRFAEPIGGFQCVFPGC
Fam108B counter: mouse Fam108B serine hydrolase inhibitors, primary screen, counter-screen for RBBP9 inhibitor project, biochemical, fluorescence polarization | recombinant Fam108B, FP-Rh probe fluorescence polarization | inhibition, % at 9.51 µM | 300,000 compounds, 0.33% hits | AID 1947, 2009;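 active = inhibition above the screen mean inhibition plus 3 SD, computed separately per campaign, cut at about 18% in these data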;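 note: inhibitors lower polarization as less probe binds the enzyme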
LYPLA2 confirm: LYPLA2 inhibitors, retest, confirmation, counter-screen for PME1 inhibitor project, biochemical, fluorescence polarization, FP-Rh probe ABPP | 1,100 compounds, 72% hits | inhibition, % at 5.9 µM | shares compounds with LYPLA2 inh | recombinant LYPLA2 | AID 2232, 2010;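 active = mean inhibition across replicates above the hit cutoff set in the primary screen, cut at about 26% in these data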;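 note: blocked labeling of the enzyme by serine hydrolase FP-Rh probe lowers polarization; 0% = enzyme with DMSO and 100% = wells lacking LYPLA2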
LYPLA2 gel ABPP: LYPLA2 inhibitors in proteome, late-stage follow-up, gel-based competitive ABPP, fluorescence, assay provider; shares compounds with LYPLA2 inh; rhLYPLA2 in mouse brain proteome, gel ABPP FP-Rh; inhibition, % at 20 µM; 150 compounds, 30% hits; AID 652029, 2013;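 active = inhibition of LYPLA2 enzyme probe labeling above about 50%, limit read from the data; inactive = inhibition below that limit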;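 note: loss of FP-Rh probe labeling of the LYPLA2 gel band measured as band density; 0% = DMSO only control band and 100% = blank gel background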
Active calls of the source: *; . = not tested or not shown.

SMILES	PREPL inh	LYPLA2 inh	LYPLA1 counter	PME-1 primary	Fam108B counter	LYPLA2 confirm	others
Cc1ccc(C)c(NC(=O)C(OC(=O)c2cnc(C)cn2)c2ccccc2)c1 (configuration not stated)	-5	0	3	-2	-2	.
N#Cc1ccc(Oc2ccc(S(=O)(=O)N3CCOCC3)cn2)cc1	13	0	1	-1	-1	.
Cc1cc(C)cc(OCC(O)CN2CCC(CN3C(=O)c4cccc5cccc(c45)C3=O)CC2)c1 (configuration not stated)	17	46*	9	-1	-2	49*
Cc1ccc(NC(=O)CCC(=O)OCC(=O)c2ccc(Oc3ccc([N+](=O)[O-])cc3)cc2)cc1C	-1	36*	2	4	3	19
O=C(COC(=O)c1ccc2c(c1[N+](=O)[O-])C(=O)c1ccccc1C2=O)NC1CC1	14	-11	-2	1	-2	.
COc1ccc(S(=O)(=O)NNc2nc(C)cc(C)n2)cc1Br	0	2	2	0	2	.
COc1cccc(OCC(O)CN2CCC(CN3C(=O)c4cccc5cccc(c45)C3=O)CC2)c1 (configuration not stated)	6	39*	9	-3	-1	51*	LYPLA2 gel ABPP=12
O=Nc1c(O)[nH]c2ccc(F)cc12	12	9	3	19	9	.
COc1cc(C(=O)NCC(=O)NC(C)CCc2ccccc2)cc(OC)c1OC (configuration not stated)	10	27*	3	0	-3	-2
O=C(CCNS(=O)(=O)c1cccs1)N1CCN(c2cccc(C(F)(F)F)c2)CC1	2	37*	5	2	.	28*
N#Cc1ccccc1OCC(=O)NNC(=O)CCC1CCCC1	0	.	.	.	.	.
CCCC(=O)Nc1ccc(NC(=S)NC(=O)c2ccccc2[N+](=O)[O-])cc1	7	30*	2	2	3	31*
CCCCc1cc(=O)oc2c(C)c(OCC(=O)NCC3CCC(C(=O)O)CC3)ccc12 (configuration not stated)	1	11	0	1	3	.
Cc1cc(C(=O)OCC(=O)c2cccs2)c2ccccc2n1	7	31*	-2	2	-3	43*
O=C(c1ccc(OC2CCN(CCc3ccccc3)CC2)cc1)N1CCCC(CCCO)C1 (configuration not stated)	26	65*	7	0	2	51*	LYPLA2 gel ABPP=12
Cc1ccc(NC2=C(Cl)C(=O)OC2OC(=O)c2ccc(C)cc2)cc1 (configuration not stated)	-29	30*	-3	-2	1	38*
O=C(Nc1cccs1)Nc1c(F)c(F)c(F)c(F)c1F	12	29*	4	7	0	30*
N#C/C(=C\c1ccc(OCc2ccc(C(=O)O)cc2)cc1)C(=O)NCc1ccccc1	-7	40*	6	-1	-2	33*
COc1cc(/C=C(\C#N)C(=O)NCc2ccccc2)ccc1OCc1ccc(C(=O)O)cc1	14	41*	-2	6	-1	29*
CCOC(=O)c1ccc(N(C(=O)CNC(=O)c2ccco2)C(C(=O)NCC2CCCO2)c2ccc(OC)c(OC)c2)cc1 (configuration not stated)	3	5	6	0	1	.
Fc1ccccc1COc1ccc(/C=N/n2cnnc2)cc1	38	26*	4	8	3	12
Cc1ccccc1C(=O)Oc1cc(N)n(S(=O)(=O)c2ccccc2)n1	10	1	2	4	-1	.
Cc1cc(OCC(=O)Nc2ccc(CN3CCOCC3)cc2)c2c(C)cc(=O)oc2c1	-2	43*	2	3	3	48*
O=C(c1cccs1)N(Cc1cccc(F)c1)C1CCS(=O)(=O)C1 (configuration not stated)	-3	6	2	-4	2	.
O=C(CCn1c(=O)sc2ccccc21)NC1CCCCC1	6	1	2	-1	-1	.
SMILES	PREPL inh	LYPLA2 inh	LYPLA1 counter	PME-1 primary	Fam108B counter	LYPLA2 confirm	others
O=[N+]([O-])c1ccc(Oc2cccc(C(F)(F)F)c2)nc1	3	41*	1	-3	3	75*	LYPLA2 gel ABPP=47
CCOc1ccc(/C=N/Nc2ccc(Cl)nn2)c(O)c1	-12	0	-6	1	-1	.
CCN1C(=O)CC(C(=O)Nc2ccc(F)cc2)SC1=Nc1ccc2c(c1)OCO2 (configuration not stated)	14	36*	2	4	4	3
CO/N=C/c1ccc(N2CCN(C(=O)c3cccc(C(F)(F)F)c3)CC2)c([N+](=O)[O-])c1	-21	88*	5	0	-3	86*
Cc1ccc(-n2c(SCC(=O)Nc3cccc(S(=O)(=O)NC4=NCCCCC4)c3)nc3ccccc3c2=O)cc1C	-1	-28	-14	-21	-17	.
Cc1c(NC(=O)CSc2ccc3ccccc3n2)c(=O)n(-c2ccccc2)n1C	9	5	3	6	.	.
CCC1CCC2(CC1)NC(=O)N(CC(=O)NCc1ccccc1Cl)C2=O (configuration not stated)	16	.	.	.	.	.
O=c1ccc(-c2ccccc2)nn1Cc1ccc(F)cc1Cl	-12	35*	-3	1	4	34*
CC(=O)c1ccc2c(c1)N(CCCN1CCC(CCO)CC1)c1ccccc1S2	40	4	0	5	2	.
c1ccc(Cc2noc(CN3CCN(CCOc4ccccc4)CC3)n2)cc1	0	-5	-1	-3	-6	.
O=C(COC(=O)c1ccc([N+](=O)[O-])s1)Nc1ccc(F)cc1	5	5	2	8	.	.
O=C(c1ccc(F)cc1)C1CCN(CCn2c(=O)[nH]c3ccccc3c2=O)CC1	21	33*	8	0	4	36*
CSC(=NC#N)N1CCN(C(=NC#N)SC)CC1	20	-6	-3	-2	0	.
Cc1cc(C(=O)N2CCCC(N3CCN(c4cccc(C(F)(F)F)c4)CC3)C2)c(C)o1 (configuration not stated)	11	31*	4	1	-3	41*
O=[N+]([O-])c1ccc(Oc2cccc3cccnc23)c(Cl)c1	18	28*	-4	4	1	16
